# A number with no mark means an inactive call. Calls come from the whole dose curve; as a rule, active = well fitted activation curve with a large enough effect; inconclusive = small, poorly fitted or top-dose-only effect; inactive = flat fitted curve, though single readings scatter.
# Assay: Cellular Toxicity (caspase-3) Mesangial (AID 660);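 note: combined caspase 3 and 7 activity read by Caspase-Glo luminescence; cells exposed to compound for 16 h before the caspase read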
# Details: mesangial cells, normalized: DMSO 0%, 100 µM tamoxifen 100%; series mostly up to 91.7 µM; caspase-3 activation: at the top concentration
# Excerpt: NIH Chemical Genomics Center [NCGC]
# NIH Molecular Libraries Screening Centers Network [MLSCN]
# National Institutes of Environmental Health Sciences [NIEHS]
# National Toxicology Program [NTP]
# We have developed a 1536-well cell-based assay for quantitative high throughput screening (qHTS) against a number of cell lines to determine in vitro caspase 3/7 of small molecules. This particular assay uses the mesangial cell line which is derived from normal human renal glomeruli.
# NCGC Assay Protocol Summary:
# The Caspase-Glo 3/7 assay (Promega) is a homogeneous method to measure caspase-3 and caspase-7 activities in cultured cells. The quantitation of caspase 3/7 activity is based on the cleavage of a peptide-aminoluciferin substrate. After caspase cleaves the substrate the free aminoluciferin is liberated and serves as the substrate of luciferase, which generates the light. The luminescent signal is proportional to amount of caspase 3/7 activity present.
# Using the Caspase-Glo 3/7 assay, the amount of caspase 3/7 activity was measured in the mesangial cell line with complete culture medium following compound treatment for 16 hours. The assay was performed in opaque white 1536-well plates. In the screen, tamoxifen and doxorubicin were used as positive controls. Library compounds were measured for their ability to cause the activation of caspase 3/7 in the cell line, as reflected by an increase in luminescence signal, in a concentration-dependent manner. Data were normalized to the controls for basal activity (DMSO only) and 100% stimulation (100 uM tamoxifen). AC50 values were determined from concentration-response data modeled with the standard Hill equation.
# qHTS protocol for caspase 3/7 assay in mesangial cell line
# [Step] [Parameter] [Value] [Description]
# 1. Reagent; 5 uL; 1000 mesangial cells/well
# 2. Time; 5 hr; 37 °C incubation
# 4. Controls; 23 nL; Tamoxifen 0.23 uM to 100 uM & doxorubicin 7.0 pM to 100 uM
# 5. Time; 16 hr; 37 °C incubation
# 6. Reagent; 5 uL; Caspase-Glo 3/7 reagent
# 7. Time; 20 min; Room Temperature
# 8. Detection; Luminescence; Viewlux plate reader
# Keywords: caspase 3/7, apoptosis, mesangial cell line, luminescence, NTPHTS, NTPHTS_NCGC, NIEHS, EPA, DSSTox, MLSMR, MLSCN, NIH Roadmap, qHTS, NCGC
row,SMILES,caspase-3 activation [%]
1,COC(=O)Nc1cccc(OC(=O)Nc2cccc(C)c2)c1,-0.86
2,CC(C)(Cl)Cl,0.905
3,Nc1cccc2ccccc12,0.973
4,Cc1cc(C)cc(OP(=O)(Oc2cc(C)cc(C)c2)Oc2cc(C)cc(C)c2)c1,-0.192
5,C=CC(=O)OCC(CC)CCCC (stereo not given),-0.346
6,C/C=C/C=O,-0.439
7,CCCCNC(=O)n1c(NC(=O)OC)nc2ccccc21,-2.29
8,C=CCOCC1CO1 (stereo not given),1.49
9,O=C(O)C(Br)Br,0.991
10,CCC/C=N/O,0.497
11,C=CC=O,-0.071
12,Cc1ccc2c(C)cccc2c1,-1.1
13,C=CC(=O)OC,1.29
14,Oc1cc(Cl)c(Cl)c(Cl)c1,4.83
15,CN(C)C(=O)Nc1ccc(Cl)cc1,0.77
16,O=C(O)C(Cl)Br (stereo not given),0.029
17,CCC[N+](=O)[O-],0.74
18,O=[N+]([O-])c1ccc2c3c(cccc13)CC2,0.809
19,C=CCBr,0.798
20,CCSC(=O)N1CCCCCC1,0.227

row,SMILES,caspase-3 activation [%]
1,Oc1c(Cl)c(Cl)cc(Cl)c1Cl,-1.19
2,Clc1ccc(C(c2ccccc2Cl)C(Cl)(Cl)Cl)cc1 (stereo not given),0.453
3,O=[N+]([O-])c1cccc2c([N+](=O)[O-])cccc12,-1.05
4,CN(C)C(=O)Nc1cccc(C(F)(F)F)c1,-0.302
5,OCCOCCO,1.15
6,O=Cc1ccc(Cl)cc1Cl,-0.57
7,Clc1ccc(C(Cl)(Cl)Cl)cc1Cl,0.735
8,Cc1cc(-c2ccc(N)c(C)c2)ccc1N,0.424
9,COc1ccccc1N,2.71
10,C=C(C)CCl,0.853
11,N#CC(Cl)(Cl)Cl,-0.0824
12,c1ccc(P(c2ccccc2)c2ccccc2)cc1,0.949
13,Clc1ccc(Cl)c(Cl)c1,-0.529
14,CCOC(=O)C1OC1(C)c1ccccc1 (stereo not given),0.498
15,COc1cc(-c2ccc(N)c(OC)c2)ccc1N,1.38
16,Cc1ccc(N)cc1C,-1.47
17,CC(C)(C)C(O)(CCc1ccc(Cl)cc1)Cn1cncn1 (stereo not given),1.23
18,Oc1c(Cl)cccc1Cl,-1.48
19,Nc1ccc(-c2ccc(N)cc2)cc1,0.835
20,CC(C)[C@]12CC(=O)[C@H](C)[C@H]1C2,0.749

# Source: PubChem BioAssay (NCATS)
